# Values without a mark were called inactive. Inconclusive results are not listed. Where a call stands in place of a potency, no number is given. Activity calls are given as the source filed them. Unless noted, calls follow the shape of the dose curve; as a rule, active = well fitted curve in the direction sought with a large enough effect in the repeat runs; inconclusive = weak or mixed curves; inactive = no such curve, though single readings can be large; an effect the other way counts as inactive or inconclusive.
# Assays:
# [1] = target: Progesterone receptor (Homo sapiens) (UniProt P06401); test: qHTS assay to identify small molecule agonists of the progesterone receptor (PR) signaling pathway (AID 1346784; calls by dose curve; also: nearly all actives have a fitted effect of over 30% in size)
# Progesterone receptor (Homo sapiens), sequence (P06401 whole entry, looked up): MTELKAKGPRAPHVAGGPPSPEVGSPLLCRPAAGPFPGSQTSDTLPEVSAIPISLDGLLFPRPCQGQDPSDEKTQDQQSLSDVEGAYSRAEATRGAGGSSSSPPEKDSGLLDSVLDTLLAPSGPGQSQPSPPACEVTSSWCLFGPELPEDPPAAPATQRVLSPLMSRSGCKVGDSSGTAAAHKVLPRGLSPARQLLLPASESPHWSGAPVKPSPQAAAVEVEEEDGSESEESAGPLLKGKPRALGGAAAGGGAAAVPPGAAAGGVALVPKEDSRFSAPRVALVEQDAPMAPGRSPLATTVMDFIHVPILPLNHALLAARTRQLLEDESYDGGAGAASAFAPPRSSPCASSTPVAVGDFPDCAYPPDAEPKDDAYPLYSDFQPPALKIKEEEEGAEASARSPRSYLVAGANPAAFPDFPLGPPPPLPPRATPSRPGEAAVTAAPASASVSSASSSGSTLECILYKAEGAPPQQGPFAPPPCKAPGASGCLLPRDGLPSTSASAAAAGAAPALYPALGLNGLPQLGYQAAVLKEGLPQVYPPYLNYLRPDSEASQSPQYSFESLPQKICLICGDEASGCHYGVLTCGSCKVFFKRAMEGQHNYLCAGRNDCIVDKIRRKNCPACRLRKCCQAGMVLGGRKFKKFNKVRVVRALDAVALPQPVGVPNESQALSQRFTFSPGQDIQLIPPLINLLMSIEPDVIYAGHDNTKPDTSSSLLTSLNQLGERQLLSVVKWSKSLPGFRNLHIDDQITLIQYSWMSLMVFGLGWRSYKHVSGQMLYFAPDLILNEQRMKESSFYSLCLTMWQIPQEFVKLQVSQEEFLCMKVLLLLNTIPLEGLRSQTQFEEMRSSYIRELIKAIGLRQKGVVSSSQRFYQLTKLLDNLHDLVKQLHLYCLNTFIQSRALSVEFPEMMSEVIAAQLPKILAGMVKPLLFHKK
# Method in brief: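 PR-UAS-bla HEK 293T cells carrying a UAS-driven beta-lactamase reporter were seeded in medium with 2% charcoal-stripped FBS, preincubated 6 hr at 37C, then exposed to compounds in DMSO for 16 hr; agonism was read by LiveBLAzer B/G FRET fluorescence.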
# [2] = target: Progesterone receptor (Homo sapiens) (UniProt P06401); test: qHTS assay to identify small molecule antagonists of the progesterone receptor (PR) signaling pathway (AID 1346795; active = well fitted inhibition curve with a large enough effect in the signal ratio in the repeat runs, not every such curve was filed as active; the % refers to the signal ratio; also: potency is read from the fitted curve at half-maximal effect)
# Method in brief: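 PR-UAS-bla HEK293T cells carrying a UAS-driven beta-lactamase reporter were plated in medium with 2% charcoal-stripped FBS and rested 6 hr at 37C. Compounds were added with 1 nM R5020 (final) for 16 hr, then FRET substrate loaded 2 hr at room temperature.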
# [3] = qHTS assay to identify small molecule antagonists of the progesterone receptor (PR) signaling pathway - cell viability counter screen (AID 1346798); also: series mostly up to about 92 µM; nearly all actives have a fitted effect of over 50% in size
# Method in brief: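 PR-UAS-bla HEK293T cells in medium with 2% charcoal-stripped FBS were treated with compounds plus R5020 for 16 hr at 37C. Cell viability was then read by CellTiter-Glo luminescence after 30 min at room temperature in the same wells.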
# [4] = qHTS assay to identify small molecule agonists of the progesterone receptor (PR) signaling pathway - cell viability counter screen (AID 1346799; calls by dose curve; also: nearly all actives have a fitted effect of over 45% in size)
# Method in brief: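 PR-UAS-bla HEK293T cells, 3,000 per well in medium with 2% charcoal-stripped FBS, were preincubated 6 hr at 37C, then exposed to compounds for 16 hr; viability was read as CellTiter-Glo luminescence after 30 min at room temperature.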
# [5] = qHTS assay to identify small molecule antagonists of the TGF-beta/Smad signaling pathway - cell viability counter screen (AID 1346824); also: nearly all actives have a fitted effect of over 50% in size
# Method in brief: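 SBE-bla HEK 293T cells were plated overnight at 37 C, then given compounds in DMSO plus TGF-beta1 (added as 0.25 ng/mL solution) for 5 hr. After the bla read, CellTiter-Glo was added to the same wells and luminescence read after 30 min at room temperature.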
# [6] = qHTS assay to identify small molecule agonists of the TGF-beta/Smad signaling pathway - cell viability counter screen (AID 1346829); also: top concentration of the series differs between compounds; nearly all actives have a fitted effect of over 45% in size
# Method in brief: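 Luminescence from CellTiter-Glo, read after a 30 min room-temperature incubation, gives cell viability of SBE-bla HEK 293T cells treated 5 hr with compounds at 37 C.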
# [7] = qHTS assay to identify small molecule agonists of the TGF-beta/Smad signaling pathway (AID 1346859; active = well fitted activation curve with a large enough effect in the signal ratio in the repeat runs, not every such curve was filed as active; the % refers to the signal ratio; also: series mostly up to about 77 µM)
# Method in brief: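 HEK 293T cells stably carrying a beta-lactamase reporter driven by the Smad binding element were seeded overnight, exposed to DMSO-dissolved compounds for 5 hr at 37 C, 5% CO2, then loaded with FRET substrate for 2 hr at room temperature.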
# [8] = target: Thyrotropin-releasing hormone receptor (Homo sapiens) (UniProt P34981); test: qHTS assay to identify small molecule antagonists of the thyrotropin-releasing hormone receptor (TRHR) signaling pathway (AID 1346877; active = well fitted inhibition curve with a large enough effect in the repeat runs, not every such curve was filed as active; also: series mostly up to about 51 µM)
# Thyrotropin-releasing hormone receptor (Homo sapiens), sequence (P34981 whole entry, looked up): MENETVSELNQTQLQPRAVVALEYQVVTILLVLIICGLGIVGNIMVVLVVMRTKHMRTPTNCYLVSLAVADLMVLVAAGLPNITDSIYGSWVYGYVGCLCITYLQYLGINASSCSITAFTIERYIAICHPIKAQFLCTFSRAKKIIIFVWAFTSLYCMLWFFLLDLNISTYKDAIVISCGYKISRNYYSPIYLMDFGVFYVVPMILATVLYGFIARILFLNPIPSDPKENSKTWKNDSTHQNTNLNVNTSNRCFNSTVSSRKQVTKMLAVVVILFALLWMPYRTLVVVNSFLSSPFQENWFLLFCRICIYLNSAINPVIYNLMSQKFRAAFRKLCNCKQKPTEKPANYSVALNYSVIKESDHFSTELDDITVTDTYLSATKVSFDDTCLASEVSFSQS
# Method in brief: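 HEK293/TRHR cells, 18 h, 37 °C; Ca2+ dye 2 h; cpd 5 min RT; TRH 1 nM final; fluorescence read 3 min, 1 s intervals; 15 concs, triplicate.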
# [9] = target: Thyrotropin-releasing hormone receptor (Homo sapiens) (UniProt P34981); test: qHTS assay to identify small molecule agonists of the thyrotropin-releasing hormone receptor (TRHR) signaling pathway (AID 1346891; calls by dose curve; also: series mostly up to about 58 µM)
# Method in brief: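 TRHR-expressing HEK293 cells were plated 18 h at 37 °C/5% CO2, loaded with calcium dye 2 h at 37 °C, then given compound in DMSO; fluorescence was read kinetically for 3 min at 1 s intervals.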
# [10] = Human pregnane X receptor (PXR) small molecule agonists, qHTS cell viability counter screen (AID 1346977); also: nearly all actives have a fitted effect of over 50% in size; also: potency is read from the fitted curve at half-maximal effect
# Method in brief: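 PXR-Luc HepG2 cells in medium with 5% charcoal-stripped FBS were pre-incubated 5hr, then exposed to compounds for 24hr at 37C. Viability was read in the same wells by CellTiter-Fluor fluorescence, reagent added after 23hr with a 1hr incubation.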
# [11] = Caspase-3/7 induction in HepG2 cells by small molecules, qHTS assay (AID 1346978); also: nearly all actives have a fitted effect of over 15% in size
# Method in brief: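 Wild-type HepG2 cells (2,000/well) were settled 5 h at 37 C, 5% CO2, then exposed to compounds in DMSO for 17 h. Caspase-3/7 activity was read by luminescence 30 min after adding Caspase-Glo 3/7 reagent at room temperature.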
# [12] = Caspase-3/7 induction in CHO-K1 cells by small molecules, qHTS assay (AID 1346980); also: nearly all actives have a fitted effect of over 15% in size
# Method in brief: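 Wild-type cells were seeded at 1,500 per well and settled 5 hr at 37 C, 5% CO2, then exposed to DMSO-dissolved compounds for 17 hr. Caspase-Glo 3/7 reagent was added, and luminescence was read after 30min at room temperature.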
# [13] = Caspase-3/7 induction in HepG2 cells by small molecules, qHTS cell viability counter screen (AID 1346981); also: nearly all actives have a fitted effect of over 30% in size; also: potency is read from the fitted curve at half-maximal effect
# Method in brief: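 Fluorescence read-out of live-cell protease activity (CellTiter-Fluor) after 1 hr with reagent. This was measured in the same wells as the caspase-3/7 luminescence, on HepG2 cells exposed to DMSO-dissolved compounds for 16 hr at 37 C.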
# [14] = target: Nuclear receptor subfamily 1 group I member 2 (Homo sapiens) (UniProt O75469); test: Human pregnane X receptor (PXR) small molecule agonists, qHTS assay (AID 1346982); also: nearly all actives have a fitted effect of over 35% in size; also: potency is read from the fitted curve at half-maximal effect
# Nuclear receptor subfamily 1 group I member 2 (Homo sapiens), sequence (O75469 whole entry, looked up): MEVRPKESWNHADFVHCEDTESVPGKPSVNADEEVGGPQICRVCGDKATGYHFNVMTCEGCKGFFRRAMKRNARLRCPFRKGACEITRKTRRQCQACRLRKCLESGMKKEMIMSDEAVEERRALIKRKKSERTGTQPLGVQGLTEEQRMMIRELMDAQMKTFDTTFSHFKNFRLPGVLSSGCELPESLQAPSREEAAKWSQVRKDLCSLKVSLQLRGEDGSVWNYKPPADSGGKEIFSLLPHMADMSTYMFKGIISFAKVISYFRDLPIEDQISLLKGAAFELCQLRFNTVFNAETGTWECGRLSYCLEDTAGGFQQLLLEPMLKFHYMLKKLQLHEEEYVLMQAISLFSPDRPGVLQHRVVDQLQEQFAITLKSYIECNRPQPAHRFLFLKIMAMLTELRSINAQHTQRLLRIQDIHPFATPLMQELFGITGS
# Method in brief: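 HepG2 PXR-Luc reporter line, 5% charcoal-stripped FBS; 5 hr pre-incubation, compound (DMSO) 24 hr at 37 C/5% CO2; ONE-Glo 30 min RT; luminescence read-out.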
# [15] = target: Cytochrome P450 2D6 (Homo sapiens) (UniProt P10635); test: Cytochrome P450 Family 2 Subfamily D Member 6 (CYP2D6) small molecule antagonists: luciferase reporter qHTS assay (AID 1671196); also: nearly all actives have a fitted effect of over 50% in size; also: potency is read from the fitted curve at half-maximal effect
# Cytochrome P450 2D6 (Homo sapiens), sequence (P10635 whole entry, looked up): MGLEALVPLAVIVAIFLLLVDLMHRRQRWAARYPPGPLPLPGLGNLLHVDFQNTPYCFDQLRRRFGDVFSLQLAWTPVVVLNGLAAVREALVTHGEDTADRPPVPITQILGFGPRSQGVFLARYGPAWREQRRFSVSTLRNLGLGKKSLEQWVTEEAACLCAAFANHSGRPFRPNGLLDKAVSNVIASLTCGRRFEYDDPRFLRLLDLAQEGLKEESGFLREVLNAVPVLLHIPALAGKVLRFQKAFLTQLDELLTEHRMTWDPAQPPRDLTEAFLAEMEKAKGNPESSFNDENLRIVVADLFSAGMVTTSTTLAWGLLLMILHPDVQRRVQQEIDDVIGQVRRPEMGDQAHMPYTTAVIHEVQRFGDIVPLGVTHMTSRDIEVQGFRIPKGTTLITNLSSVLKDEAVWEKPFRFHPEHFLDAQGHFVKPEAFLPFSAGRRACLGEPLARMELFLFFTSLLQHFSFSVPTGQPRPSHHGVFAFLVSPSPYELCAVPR
# Method in brief: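 Luminogenic proluciferin substrate, CYP2D6 enzyme; 10 min RT preincubation with compound, NADPH regeneration system added, 1 h RT. Stop/detection reagent, 20 min RT, luminescence read (RLU). Signal proportional to CYP activity.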
# [16] = target: Cytochrome P450 2C19 (Homo sapiens) (UniProt P33261); test: Cytochrome P450 Family 2 Subfamily C Member 19 (CYP2C19) small molecule antagonists: luciferase reporter qHTS assay (AID 1671197); also: nearly all actives have a fitted effect of over 65% in size; also: potency is read from the fitted curve at half-maximal effect
# Cytochrome P450 2C19 (Homo sapiens), sequence (P33261 whole entry, looked up): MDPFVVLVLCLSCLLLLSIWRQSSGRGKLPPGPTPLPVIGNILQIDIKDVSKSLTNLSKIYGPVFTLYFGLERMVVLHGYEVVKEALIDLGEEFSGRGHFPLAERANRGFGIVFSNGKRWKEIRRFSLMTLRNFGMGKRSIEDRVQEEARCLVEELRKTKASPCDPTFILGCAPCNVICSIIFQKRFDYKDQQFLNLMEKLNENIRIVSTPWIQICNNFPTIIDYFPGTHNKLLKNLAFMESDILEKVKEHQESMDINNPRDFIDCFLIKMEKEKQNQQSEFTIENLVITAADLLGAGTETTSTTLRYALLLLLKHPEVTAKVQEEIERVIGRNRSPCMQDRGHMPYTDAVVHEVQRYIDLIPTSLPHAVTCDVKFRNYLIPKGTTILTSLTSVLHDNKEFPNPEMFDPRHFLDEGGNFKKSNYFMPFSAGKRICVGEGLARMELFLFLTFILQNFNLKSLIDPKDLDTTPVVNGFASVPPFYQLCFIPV
# Method in brief: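 CYP2C19 P450-Glo, 1536-well qHTS. Cpd + enzyme/proluciferin substrate 10 min RT; + NADPH regen, 37C 1 h; stop with luciferin detection reagent, 20 min RT, luminescence (RLU). Pos ctrl ketoconazole.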
# [17] = Caspase-3/7 induction in CHO-K1 cells by small molecules, qHTS cell viability counter screen (AID 1346979); also: nearly all actives have a fitted effect of over 35% in size; also: potency is read from the fitted curve at half-maximal effect
# Method in brief: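 Wild-type CHO-K1 cells were seeded at 1,500 per well, rested 5hr at 37 C, then exposed to compounds in DMSO. After 16hr, CellTiter-Fluor reagent was added and fluorescence read 1hr later as the viability measure.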
# [18] = target: Nuclear receptor subfamily 1 group I member 2 (Homo sapiens) (UniProt O75469); test: CYP3A4 induction through human pregnane X receptor (PXR) by small molecules, qHTS assay (AID 1346984); also: nearly all actives have a fitted effect of over 40% in size
# Method in brief: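 HepG2-derived DPX-2 line carrying PXR plus a CYP3A4-promoter luciferase reporter; cells plated 5 hr, compound-exposed 24 hr at 37C. CYP3A4 activity probed with 3uM (final) Luciferin-IPA for 3hr, then luciferase read after One-Glo.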
# [19] = target: Nuclear receptor subfamily 1 group I member 2 (Homo sapiens) (UniProt O75469); test: Human pregnane X receptor (PXR) activation by small molecules, qHTS assay (AID 1346985); also: nearly all actives have a fitted effect of over 40% in size
# Method in brief: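 DPX-2 cells (HepG2 co-transfected with a PXR response element and a CYP3A4-promoter luciferase construct) were seeded at 2,000 per well, rested 5 hr at 37C, then exposed to DMSO-dissolved compounds for 24 hr. Activation was read as luciferase luminescence.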
# [20] = target: Nuclear receptor subfamily 1 group I member 2 (Rattus norvegicus) (UniProt Q9R1A7); test: Rat pregnane X receptor (rPXR) activation by small molecules, qHTS assay (AID 1346983); conditions: rPXR luciferase reporter cells, One-Glo luminescence, 24 h; active compounds read high; also: nearly all actives have a fitted effect of over 20% in size
# Nuclear receptor subfamily 1 group I member 2 (Rattus norvegicus), sequence (Q9R1A7 whole entry, looked up): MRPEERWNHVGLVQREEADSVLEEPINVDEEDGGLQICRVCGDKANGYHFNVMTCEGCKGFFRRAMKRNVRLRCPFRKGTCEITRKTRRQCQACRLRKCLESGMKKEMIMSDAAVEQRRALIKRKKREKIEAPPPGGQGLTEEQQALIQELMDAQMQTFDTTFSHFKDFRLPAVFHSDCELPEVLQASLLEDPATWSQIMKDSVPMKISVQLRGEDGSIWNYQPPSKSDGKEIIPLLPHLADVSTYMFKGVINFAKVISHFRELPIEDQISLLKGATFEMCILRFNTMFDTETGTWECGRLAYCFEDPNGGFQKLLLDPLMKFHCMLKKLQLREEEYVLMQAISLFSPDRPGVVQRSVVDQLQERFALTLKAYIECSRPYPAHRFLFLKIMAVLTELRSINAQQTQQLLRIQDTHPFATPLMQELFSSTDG
# Method in brief: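 Cell-based rPXR luciferase reporter assay, 2,000 cells per well, rested 5hr at 37 C before compound addition in DMSO, then 24 hr at 37 C. One-Glo reagent was added and luminescence read after 30 min at room temperature.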
SMILES,Potency [1],Potency [2],Potency [3],Potency [4],Potency [5],Potency [6],Potency [7],Potency [8],outcome [9],Potency [10],Potency [11],Potency [12],Potency [13],Potency [14],Potency [15],Potency [16],Potency [17],Potency [18],Potency [19],max activation [20]
C=CC(=O)OCCOC(=O)C=C,inactive,inactive,inactive,inactive,inactive,inactive,inactive,inactive,inactive,inactive,inactive,inactive,inactive,inactive,inactive,inactive,–,–,–,–
Cc1nc2n(c(=O)c1CCN1CCC(c3noc4cc(F)ccc34)CC1)CCCC2,inactive,inactive,inactive,inactive,inactive,inactive,inactive,inactive,inactive,inactive,inactive,inactive,inactive,inactive,2.19 µM (active),inactive,inactive,–,–,–
NC(=O)c1cccc([N+](=O)[O-])c1,inactive,inactive,inactive,inactive,inactive,inactive,inactive,inactive,inactive,inactive,inactive,inactive,–,inactive,inactive,inactive,inactive,–,–,–
CC1(C)CCC[C@]2(C)[C@H]3CCO[C@]3(C)CC[C@@H]12,inactive,inactive,inactive,inactive,inactive,inactive,inactive,inactive,inactive,inactive,inactive,inactive,inactive,inactive,inactive,–,inactive,–,–,–
CC(CCc1ccccc1)NCC(O)c1ccc(O)c(C(N)=O)c1 (stereo not given),inactive,inactive,inactive,inactive,inactive,inactive,inactive,inactive,inactive,43.3 µM (active),inactive,inactive,27.3 µM (active),17.2 µM (active),0.564 µM (active),–,–,inactive,inactive,–
O=C(/C=C/c1ccccc1)OC/C=C/c1ccccc1,inactive,inactive,inactive,inactive,inactive,inactive,inactive,inactive,inactive,inactive,inactive,inactive,inactive,–,inactive,35.6 µM (active),inactive,–,–,–
CN(C)Cc1ccccc1O,inactive,inactive,inactive,inactive,inactive,inactive,inactive,inactive,inactive,inactive,inactive,inactive,inactive,inactive,inactive,inactive,inactive,–,–,–
CC(C)NC[C@@H](O)COc1ccc(CC(N)=O)cc1,–,–,–,–,–,–,–,–,–,–,–,–,–,–,–,–,–,–,–,-0.64%
CN1CCN(Cc2cc(-c3ccc4[nH]c(=O)oc4c3)co2)[C@@H](c2ccc(F)cc2)C1,inactive,46.7 µM (active),inactive,–,inactive,inactive,inactive,inactive,inactive,46.7 µM (active),inactive,inactive,–,10.5 µM (active),34.3 µM (active),–,58.8 µM (active),–,–,–
